Drawing on PubChem BioAssay (NCATS), this text covers Potency for 40 molecules.

The structures appear in SMILES notation. Values without a mark were called inactive. Active and inactive are the calls of the source. The rule behind the calls is not given here.
Potency is the fitted concentration of half-maximal effect.

This assay deals with HIV-1 nucleocapsid protein NCp7 (binding to TG oligonucleotide). Briefly: HIV Nucleocapsid (AID 346).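 Note: potency is for inhibitors that block NC binding and lower polarization.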 The following applies: HIV-1 NC / fluorescein-TGTGTGTG probe, fluorescence polarization. The gist of the method:
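NCp7 100 nM + fluorescein TG4xF 10 nM; Hepes pH 7.5/250mM NaCl/1uM ZnCl2/0.004% PEG 20000; 1 hr RT; FP, 45 s exposure; oligo-only wells as negative control.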
Take `CN1CCC2(CC1)CCN(C(=O)c1cc(C(F)(F)F)cc(C(F)(F)F)c1)CC2`: the Potency is above 20 µM.
As for `Cn1cccc1C(=O)N1CCC2(CC1)CN(c1ccccn1)C2`, the figure is above 20 µM.
On to `O=C(Nc1cccc(F)c1)N1CCC2(CC1)CCN(C(=O)c1ccco1)CC2`, for which the Potency was above 20 µM.
As for `CS(=O)(=O)N1CCC2(CCCN(C(=O)Nc3ccccc3)C2)CC1`, the figure is above 20 µM; as for `O=C(Oc1ccccc1)N1CCC2(CCCN(c3ccccn3)C2)CC1`, above 20 µM.
In the case of `N#Cc1cccc(-c2ccc3ncnc(N4CCNCC4)c3c2)c1`, the Potency was above 20 µM.
As for `N#Cc1cccc(NC(=O)N2CC3(CCN(C(=O)c4cccc(F)c4)CC3)C2)c1`, the figure is above 20 µM; as for `CC(=O)N1CCC2(CCCN(Cc3ccc(C#N)cc3)C2)CC1`, above 20 µM; as for `Fc1ccc(Nc2ncncc2-c2ccoc2)cc1`, above 20 µM.
`O=C(c1ccncc1)N1CCC2(CCCN(c3cccc(-c4ccccc4)c3)C2)CC1`: the Potency is above 20 µM.
The result for `COc1cccc(-c2nccc(NC3CCNCC3)n2)c1` reads above 20 µM; that for `O=C(c1cc(C(F)(F)F)cc(C(F)(F)F)c1)N1CCC[C@@]2(CCN(c3ccccc3)C2)C1`, above 20 µM.
In the case of `Cc1nc2cnc(N3CCNCC3)nc2n(Cc2ccc(F)cc2)c1=O`, the Potency was above 4 µM.
For the molecule `CCNc1ncc2nc(C)c(=O)n(C)c2n1`, the Potency was above 20 µM.
`COc1cccc(Cn2c(=O)c(CCc3ccccc3)nc3cnc(N4CCN(C)CC4)nc32)c1`: the Potency was above 4 µM.
With `COc1ccc(CNc2ncncc2-c2ccccc2Cl)c(OC)c1`, the Potency is above 20 µM.
As for `COC(=O)N1CCC2(CCN(C(=O)Nc3cccc(F)c3)CC2)CC1`, the Potency is above 20 µM.
As for `COCCn1c(=O)c(C)nc2cncnc21`, the Potency is above 20 µM.
Consider `Cc1cnc(CNc2ncncc2-c2cccc(C#N)c2)cn1`, for which the Potency is above 20 µM.
The result for `COC(=O)N1CCC[C@@]2(CCN(C(c3ccccc3)c3ccccc3)C2)C1` reads above 20 µM; that for `CCNc1ncc2nc(-c3cc(F)cc(F)c3)c(=O)n(C)c2n1`, above 20 µM.
Turning to `CN(C)C(=O)c1ccc(-c2nc(Nc3ccc(F)cc3)c3ccccc3n2)cc1`, the Potency was above 20 µM.
The result for `Cc1ccccc1-c1cc(NCc2cccnc2)ncn1` reads above 20 µM.
For the molecule `Cc1cccc(CNc2ncncc2-c2ccccc2Cl)c1`, the Potency was above 20 µM.
Consider `CC(C)NC(=O)N1CC[C@@]2(CCCN(C(=O)c3cnccn3)C2)C1`, for which the Potency is above 20 µM.
On to `COc1ccc(C(=O)N2CCC3(CCCN(Cc4ccncc4)C3)CC2)cc1`, for which the Potency was above 20 µM.
As for `CC(=O)N1CCC[C@@]2(CCN(Cc3ccccc3)C2)C1`, the figure is above 20 µM.
With `CCNc1ncc2nc(-c3ccc(OC)cc3)c(=O)n(Cc3ccc(F)cc3)c2n1`, the Potency is above 20 µM.
The result for `CN(C)c1ncc2nc(-c3cccs3)c(=O)n(C3CC3)c2n1` reads 0.297 µM (active); that for `COc1cccc(Cn2c(=O)cnc3cnc(Nc4cccc(OC)c4)nc32)c1`, above 20 µM; that for `N#Cc1cccc(NC(=O)N2CCC3(CC2)CCN(C(=O)c2cnccn2)CC3)c1`, above 20 µM.
As for `O=c1cnc2cnc(N3CCOCC3)nc2n1C[C@H]1CCCO1`, the Potency was above 20 µM.
Consider `COCC(=O)N1CCC2(CC1)CCN(C(=O)NC(C)C)CC2`, for which the Potency was above 20 µM.
The result for `COc1ccccc1-c1cc(-n2ccnc2)ncn1` reads above 20 µM.
As for `CN(Cc1ccco1)c1ncncc1-c1ccoc1`, the figure is above 20 µM; as for `COc1ccc(NC(=O)N2CC3(CCN(C(=O)c4c(C)noc4C)CC3)C2)cc1`, above 20 µM.
For the molecule `N#Cc1ccc(CN2CCC3(CC2)CCN(C(=O)c2ccco2)CC3)cc1`, the Potency is above 20 µM.
As for `Clc1ccccc1-c1cncnc1NCc1cccs1`, the figure is above 20 µM; as for `Cc1nc2cnc(N3CCN(C)CC3)nc2n(Cc2ccc(F)cc2)c1=O`, above 20 µM; as for `CNc1nc(-c2c(C)noc2C)nc2ccccc12`, above 20 µM.
